The nature of assay [1]: binders of probe aFSTL3 on microarray, primary screen, stem cell growth factor project, biochemical, small-molecule microarray, fluorescence 635/667 (AID 1064).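 Note: measures binding of the biotinylated anti-FSTL3 antibody to printed compounds.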 Conditions: higher = more signal.
A short description of assay [2]: binders from COS7 lysate, DM2A8 probe, primary screen, torsin A project, cell lysate, small-molecule microarray, fluorescence 635/667 (AID 1065). Conditions: higher = more signal, COS7 lysate expressing mutant human TOR1A.
A short description of assay [3]: binders of probe aFGF2 on microarray, primary screen, stem cell growth factor project, biochemical, small-molecule microarray, fluorescence 635/667 (AID 1067).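 Note: measures binding of biotinylated aFGF2 protein to printed compounds on slides; z-score merges feature fluorescence and signal-to-noise across triplicate slides.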 Conditions: higher = more signal.
A short description of assay [4]: binders of probe aFGF10 on microarray, primary screen, stem cell growth factor project, biochemical, small-molecule microarray, fluorescence 635/667 (AID 1071).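 Note: score merges 667 nm spot intensity and signal to noise from triplicate slides.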 Conditions: higher = more signal.
For assay [5], the target named is Neurogenic locus notch homolog protein 2 (Homo sapiens) (UniProt Q04721). The assay can be described thus: Notch2 binders on small-molecule microarrays, primary screen, biochemical, small-molecule microarray, 635 nm fluorescence, stem cell growth factors (AID 1073). Conditions: Notch2 binding, higher = more signal.
Chain of Neurogenic locus notch homolog protein 2 (Homo sapiens) (Q04721 whole entry, looked up, canonical isoform): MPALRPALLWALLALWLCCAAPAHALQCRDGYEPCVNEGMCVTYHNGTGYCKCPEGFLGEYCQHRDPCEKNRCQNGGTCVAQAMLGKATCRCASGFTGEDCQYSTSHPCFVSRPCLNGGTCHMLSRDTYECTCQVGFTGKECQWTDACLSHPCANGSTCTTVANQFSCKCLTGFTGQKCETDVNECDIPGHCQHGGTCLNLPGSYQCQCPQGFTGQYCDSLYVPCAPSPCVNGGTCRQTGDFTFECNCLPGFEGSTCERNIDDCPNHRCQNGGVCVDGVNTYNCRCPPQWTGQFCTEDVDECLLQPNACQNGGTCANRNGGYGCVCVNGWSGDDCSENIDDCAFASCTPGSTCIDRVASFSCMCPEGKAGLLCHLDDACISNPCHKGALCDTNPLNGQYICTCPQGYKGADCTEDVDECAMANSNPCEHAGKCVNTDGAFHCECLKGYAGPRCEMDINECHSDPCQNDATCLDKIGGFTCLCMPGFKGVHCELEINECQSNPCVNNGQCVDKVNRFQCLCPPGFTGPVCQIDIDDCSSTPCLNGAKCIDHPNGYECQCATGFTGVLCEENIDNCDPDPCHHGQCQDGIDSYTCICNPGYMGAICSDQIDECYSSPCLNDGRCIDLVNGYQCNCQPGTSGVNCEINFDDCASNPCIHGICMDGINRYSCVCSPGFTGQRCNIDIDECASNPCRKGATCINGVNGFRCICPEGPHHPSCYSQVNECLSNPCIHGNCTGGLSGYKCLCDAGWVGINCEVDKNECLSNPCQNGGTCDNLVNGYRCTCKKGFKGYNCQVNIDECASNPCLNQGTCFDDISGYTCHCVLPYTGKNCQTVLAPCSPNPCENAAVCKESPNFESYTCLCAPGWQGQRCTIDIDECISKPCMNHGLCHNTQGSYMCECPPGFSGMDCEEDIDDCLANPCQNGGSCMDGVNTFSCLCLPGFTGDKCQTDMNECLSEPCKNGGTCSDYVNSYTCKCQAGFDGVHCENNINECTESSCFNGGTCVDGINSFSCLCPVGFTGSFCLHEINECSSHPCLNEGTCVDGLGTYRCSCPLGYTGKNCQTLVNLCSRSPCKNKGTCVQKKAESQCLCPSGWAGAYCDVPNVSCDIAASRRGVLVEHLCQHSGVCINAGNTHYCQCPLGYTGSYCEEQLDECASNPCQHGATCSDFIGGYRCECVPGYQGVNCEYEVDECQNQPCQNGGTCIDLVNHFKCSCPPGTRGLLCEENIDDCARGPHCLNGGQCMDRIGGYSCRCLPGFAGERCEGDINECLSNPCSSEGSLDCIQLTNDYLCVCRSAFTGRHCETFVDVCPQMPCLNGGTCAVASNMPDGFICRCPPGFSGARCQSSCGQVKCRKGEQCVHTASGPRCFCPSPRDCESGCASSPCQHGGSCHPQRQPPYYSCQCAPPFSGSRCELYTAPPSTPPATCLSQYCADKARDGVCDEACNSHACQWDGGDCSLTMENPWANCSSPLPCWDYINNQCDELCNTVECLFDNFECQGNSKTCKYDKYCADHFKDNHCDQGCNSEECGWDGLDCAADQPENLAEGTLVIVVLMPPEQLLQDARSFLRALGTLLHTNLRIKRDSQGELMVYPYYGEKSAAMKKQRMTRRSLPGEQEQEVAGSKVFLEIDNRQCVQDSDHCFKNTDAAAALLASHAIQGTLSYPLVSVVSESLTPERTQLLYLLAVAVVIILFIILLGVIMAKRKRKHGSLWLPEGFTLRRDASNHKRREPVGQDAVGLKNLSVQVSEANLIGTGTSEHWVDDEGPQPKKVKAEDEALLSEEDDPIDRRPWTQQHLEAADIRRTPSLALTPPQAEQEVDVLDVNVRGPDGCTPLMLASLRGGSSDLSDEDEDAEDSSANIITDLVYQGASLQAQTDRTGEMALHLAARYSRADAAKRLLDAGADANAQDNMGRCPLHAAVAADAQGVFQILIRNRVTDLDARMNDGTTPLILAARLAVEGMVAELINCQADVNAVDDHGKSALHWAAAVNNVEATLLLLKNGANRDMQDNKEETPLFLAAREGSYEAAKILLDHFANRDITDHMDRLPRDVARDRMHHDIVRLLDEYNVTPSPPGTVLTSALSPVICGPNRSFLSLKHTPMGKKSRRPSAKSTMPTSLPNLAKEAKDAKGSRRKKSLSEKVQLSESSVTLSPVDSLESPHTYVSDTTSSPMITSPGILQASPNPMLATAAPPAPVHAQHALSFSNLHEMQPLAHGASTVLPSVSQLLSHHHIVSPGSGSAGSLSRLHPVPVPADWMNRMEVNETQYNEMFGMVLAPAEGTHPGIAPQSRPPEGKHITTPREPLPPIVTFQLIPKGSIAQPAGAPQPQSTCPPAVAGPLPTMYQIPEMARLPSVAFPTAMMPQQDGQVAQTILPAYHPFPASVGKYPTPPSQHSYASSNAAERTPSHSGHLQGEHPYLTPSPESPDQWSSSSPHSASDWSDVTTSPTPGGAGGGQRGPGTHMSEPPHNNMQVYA
Assay [6] has as its target Pro-neuregulin-1, membrane-bound isoform (Homo sapiens) (UniProt Q02297). Kind of assay: NRG1 binders on small-molecule microarrays, primary screen, psychiatric disease protein project, biochemical, small-molecule microarray, fluorescence 635/667 (AID 1075).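 Note: score combines 667 nm spot fluorescence with signal to noise.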 Conditions: NRG1 binding, 635 nm fluorescence, higher = more signal.
Assay [7] relates to Neuregulin-1 EGF-like domain. Kind of assay: binders of neuregulin-1 EGF-like domain, primary screen, biochemical, small-molecule microarray, 635 nm fluorescence (AID 1081).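 Note: binding of the protein to compounds printed on small-molecule microarray slides.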 Conditions: small-molecule microarray binding, higher = more signal.
Assay [8] can be described thus: FRG1 promoter luciferase signal modulators, primary screen, FRG1 inhibition for FSHD, cell-based, C2C12 myotubes, firefly/Renilla luciferase, luminescence (AID 1084). Conditions: higher = more signal, called active from +8 up or from −8 down.
Assay [9] is described as follows: binders of probe aFST on microarray, primary screen, stem cell growth factor project, biochemical, small-molecule microarray, fluorescence 635/667 (AID 1086).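 Note: score merges 667 nm fluorescence with signal-to-noise of each printed compound spot.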 Conditions: higher = more signal.
Assay [10] in a line: binders of probe aHhip on microarray, primary screen, stem cell growth factor project, biochemical, small-molecule microarray, fluorescence 635/667 (AID 1087).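 Note: score merges spot fluorescence at 667nm with spot signal to noise ratio.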 Conditions: higher = more signal.
Assay [11] concerns PRMT1 (protein arginine N-methyltransferase 1). Kind of assay: PRMT1 binders on small-molecule microarrays, primary screen, biochemical, small-molecule microarray, 635 nm fluorescence (AID 1088).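 Note: binding of Prmt1 protein to compounds spotted on small-molecule microarray slides.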 Conditions: small-molecule microarray binding, higher = more signal.
A short description of assay [12]: yeast growth modulation, basal conditions, primary screen, YJM789 clinical isolate, OD600, 24 h (AID 1089).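 Note: growth of clinical yeast isolate S. cerevisiae YJM 789 seeded 1000 cells per well; test concentration not given here.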 Conditions: S. cerevisiae YJM789 growth, higher = more signal, called active from +8 up or from −8 down.
Assay [13] is described as follows: fission yeast growth modulation, primary screen, strain 972, OD600, 24 h, no modulator (AID 1090).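 Note: basal condition with compound alone and no growth modifier present; test concentration not given here.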 Conditions: S. pombe 972 growth, higher = more signal, called active from +8 up or from −8 down.
The nature of assay [14]: S. cerevisiae growth modulation with rapamycin, primary screen, strain BY4716, OD600, 96 h (AID 1091). Note: test concentration not given here. Conditions: higher = more signal, called active from +8 up or from −8 down.
Assay [15] concerns the target Torsin-1A-interacting protein 2 (Homo sapiens) (UniProt Q8NFQ8). The assay can be described thus: LULL1 binders on small-molecule microarray, primary screen, cell lysate, human LULL1 lysate, 635/667 nm fluorescence (AID 1092).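 Note: probe is lysate of COS7 cells overexpressing human LULL1; score merges per-feature 667 nm fluorescence with signal-to-noise.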 Conditions: hLULL1 lysate binding, 635 nm fluorescence, higher = more signal.
Assay [16] is described as follows: E. coli growth modulation, two-sided OD650, primary screen, E. coli filamentation project, strain DRC41, 24 h (AID 1093).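 Note: MC1000 strain lacking acrAB efflux and sulA so SOS filamentation is blocked; test concentration not given here.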 Conditions: OD650, 24 h, higher = more signal, called active from +8 up or from −8 down.
Assay [17] in a line: small-molecule microarray binders of probe aLefty2, primary screen, biochemical, biotinylated probe, 635/667 nm fluorescence (AID 1094).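 Note: score merges spot fluorescence near 667 nm with spot signal-to-noise ratio.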 Conditions: higher = more signal.
Assay [18] deals with Noggin (protein binding on small-molecule microarray). The assay can be described thus: Noggin binders on small-molecule microarray, primary screen, biochemical, 635/667 nm fluorescence (AID 1095).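 Note: score merges 667 nm feature fluorescence with signal to noise over triplicate slides.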 Conditions: 635 nm fluorescence, higher = more signal.
Assay [19] deals with Neurogenic locus notch homolog protein 3 (Homo sapiens) (UniProt Q9UM47). Kind of assay: NOTCH3 binders on small-molecule microarray, primary screen, biochemical, 635/667 nm fluorescence (AID 1096). Conditions: NOTCH3 binding, 635 nm fluorescence, higher = more signal.
Assay [20] is described as follows: small-molecule microarray binders of probe aEGFR, primary screen, biochemical, biotinylated probe, 635/667 nm fluorescence (AID 1097).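 Note: probe is a biotinylated anti-EGFR antibody binding compounds printed on slides; score combines fluorescence near 667 nm and signal to noise of each spot.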 Conditions: higher = more signal.

Calls of active or inactive are those of the source.

Chain of Torsin-1A-interacting protein 2 (Homo sapiens) (Q8NFQ8 whole entry, looked up): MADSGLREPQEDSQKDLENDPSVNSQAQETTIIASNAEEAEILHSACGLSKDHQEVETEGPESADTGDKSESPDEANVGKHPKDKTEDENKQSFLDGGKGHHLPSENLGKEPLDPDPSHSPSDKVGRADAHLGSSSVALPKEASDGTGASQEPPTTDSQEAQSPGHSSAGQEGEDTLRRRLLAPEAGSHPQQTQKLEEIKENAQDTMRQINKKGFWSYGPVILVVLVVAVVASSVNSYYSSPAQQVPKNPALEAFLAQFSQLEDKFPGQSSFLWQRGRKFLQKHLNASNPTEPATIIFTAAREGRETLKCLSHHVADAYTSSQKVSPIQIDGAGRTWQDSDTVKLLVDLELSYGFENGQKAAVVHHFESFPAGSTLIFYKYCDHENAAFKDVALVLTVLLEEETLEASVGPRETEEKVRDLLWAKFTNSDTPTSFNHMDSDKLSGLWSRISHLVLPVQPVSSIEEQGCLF
Chain of Pro-neuregulin-1, membrane-bound isoform (Homo sapiens) (Q02297 whole entry, looked up, the tested form may be a part, canonical isoform): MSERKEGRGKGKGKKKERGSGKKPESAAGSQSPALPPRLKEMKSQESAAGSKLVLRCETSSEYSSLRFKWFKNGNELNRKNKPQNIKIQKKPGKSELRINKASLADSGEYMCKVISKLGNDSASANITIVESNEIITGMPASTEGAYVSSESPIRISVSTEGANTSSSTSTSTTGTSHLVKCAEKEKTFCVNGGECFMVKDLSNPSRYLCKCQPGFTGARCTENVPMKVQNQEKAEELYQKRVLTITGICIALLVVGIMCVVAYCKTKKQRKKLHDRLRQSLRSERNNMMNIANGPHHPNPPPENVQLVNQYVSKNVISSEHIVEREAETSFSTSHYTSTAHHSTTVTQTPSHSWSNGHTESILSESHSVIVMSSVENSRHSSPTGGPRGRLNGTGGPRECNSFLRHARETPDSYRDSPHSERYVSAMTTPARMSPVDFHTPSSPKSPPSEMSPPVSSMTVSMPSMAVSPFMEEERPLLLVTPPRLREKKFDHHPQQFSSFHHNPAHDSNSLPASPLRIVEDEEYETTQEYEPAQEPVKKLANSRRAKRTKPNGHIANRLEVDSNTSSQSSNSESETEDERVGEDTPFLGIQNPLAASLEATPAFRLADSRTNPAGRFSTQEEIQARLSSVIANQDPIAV

Regarding `C=C(COC)C(=O)CC[C@H](OC(=O)c1ccccc1-c1ccccc1C(=O)O)c1ccc(OCCO)cc1`, the composite z-score in [1] was -0.249; in assay [2], 1.42; in assay [3], -0.0729; in assay [4], 0.512; in [5] it was -0.0342; in assay [6], 1.09. For the same compound, the composite z-score in assay [7] was 1.11; in [9] it was 0.347; in assay [10], -0.236; in assay [11], 1.55; in assay [15] it was 0.75; in assay [17], -0.117. For the same compound, the composite z-score in assay [18] was 1.52; in assay [19], 0.615; in [20], -0.111. Further, the z-score in assay [8] was 0.552 (inactive); in assay [12] it was -1.73 (inactive); in [13] it was -0.613 (inactive); in assay [14], -0.509 (inactive); in assay [16] it was 0.802 (inactive).

Consider `O=C1C2C=CC(C(O)c3cccc4ccccc34)N(Nc3ccccc3)C2C(=O)N1c1ccccc1` (stereo not given), for which the composite z-score in assay [1] is -0.0673; in [2], 0.113; in assay [3], 0.127; in assay [4] it was 0.822; in assay [5] it was 1.61; in [6], 1.89. Also, the composite z-score is 1.19 in [7]; 1.55 in assay [9]; -0.261 in [10]; 1.56 in assay [11]; 3.16 in [15]; 0.343 in assay [17]. For the same compound, the composite z-score is 0.428 in assay [18], 1.04 in assay [19] and -0.0271 in [20]. For the same compound, the z-score in [8] was -1.41 (inactive); in [12] it was 0.487 (inactive); in assay [13], -0.251 (inactive); in assay [14] it was -0.0667 (inactive); in assay [16], -1.07 (inactive).

For `O=C(O)[C@@]1(Cc2ccccc2)COC(c2ccc(OCCCO)cc2)=N1`, the composite z-score in [1] is 0.805; in assay [2], -0.24; in [3] it was -0.0886; in [4], -0.24; in assay [5] it was -0.287; in assay [6], 1.19. Also, the composite z-score was 1.2 in assay [7]; 0.519 in assay [9]; -0.0994 in assay [10]; -0.269 in [11]; 2.64 in [15]; -0.0915 in assay [17]. Further, the composite z-score was -0.66 in assay [18], -0.776 in assay [19] and -0.229 in assay [20]. In addition, the z-score in assay [8] is 0.809 (inactive); in assay [12], 0.661 (inactive); in [13], 1.01 (inactive); in assay [14], 1.3 (inactive); in assay [16], 0.598 (inactive).

For the compound `COCCOC(=O)N1C(=O)[C@@]2(c3cc(C#CCNC(N)=O)ccc31)[C@H](C(N)=O)[C@H]1C(=O)O[C@H](c3ccccc3)[C@H](c3ccccc3)N1[C@@H]2c1ccc(OCCO)cc1`, the composite z-score in assay [1] was -0.147; in [2], 0.0525; in [3], -0.0139; in assay [4], 0.309; in assay [5], 1.16; in [6], 0.564. Moreover, the composite z-score in [7] was 0.342; in [9], 0.459; in assay [10], -0.0427; in assay [11], 1.55; in assay [15], 1.53; in [17], -0.0054. Further, the composite z-score in [18] was 1.23; in assay [19], 1.07; in assay [20], -0.0085. For the same compound, the z-score in [8] is 1.34 (inactive); in assay [12], 0.517 (inactive); in [13] it was 0.0121 (inactive); in assay [14], 1.98 (inactive); in [16], -0.27 (inactive).

Turning to `CC1CC/C=C\[C@H]2OC34C=CCN(c5ccc(Cl)cc5)C(=O)[C@H]3N(C(CO)C(C)C)C(=O)[C@]4(C)C2C(=O)O1` (stereo not given in full), the composite z-score in [1] is -0.128; in [2], 1.9; in [3], -0.146; in assay [4] it was -0.38; in [5], -0.594; in assay [6], 1. The composite z-score was 1.47 in assay [7]; -0.637 in assay [9]; 0.0373 in assay [10]; -0.538 in assay [11]; 2.25 in assay [15]; -0.166 in assay [17]. In addition, the composite z-score in assay [18] was -0.643; in assay [19] it was 0.161; in assay [20], -0.233. Also, the z-score is 0.51 (inactive) in assay [8]; 1.04 (inactive) in assay [12]; -0.775 (inactive) in [13]; -0.439 (inactive) in [14]; -0.304 (inactive) in assay [16].

For `[N-]=[N+]=NCc1ccccc1C[C@]1(C(=O)NCCN2CCOCC2)COC(c2ccc(OCCCO)cc2)=N1`, the composite z-score was 0.186 in assay [1]; 1.25 in assay [2]; -0.0647 in assay [3]; 0.121 in [4]; 0.973 in assay [5]; 1.02 in [6]. The composite z-score is 1.2 in assay [7]; 0.817 in [9]; -0.0645 in assay [10]; 1.55 in assay [11]; 3.08 in [15]; 0.0004 in assay [17]. For the same compound, the composite z-score was 0.516 in assay [18], 0.486 in [19] and -0.0351 in assay [20]. Further, the z-score is -2.23 (inactive) in assay [8]; -1.52 (inactive) in [12]; -2.24 (inactive) in assay [13]; -1.66 (inactive) in [14]; 1.46 (inactive) in assay [16].

As for `C=C(/C(=C/C[C@@H](OC(C)=O)c1ccccc1OCCO)c1cnc2ccccc2c1)C(C)C`, the composite z-score in assay [1] was -0.0572; in assay [2], 1.23; in assay [3], -0.166; in assay [4] it was 0.758; in assay [5], 1.13; in [6] it was 0.179. Besides, the composite z-score in assay [7] was 0.911; in assay [9], 0.0287; in assay [10] it was -0.344; in [11], 1.4; in [15], 0.885; in assay [17], -0.178. In addition, the composite z-score was 1.2 in [18], 0.646 in assay [19] and -0.0439 in assay [20]. Moreover, the z-score was -0.698 (inactive) in [8]; -0.37 (inactive) in assay [12]; -1.11 (inactive) in assay [13]; -0.449 (inactive) in assay [14]; 0.575 (inactive) in assay [16].

For the compound `COc1ccc([Si](C)(C)[C@@H]2[C@@H](CCO)O[C@]3(C(=O)N(Cc4ccccc4)c4ccc(N5C(=O)COc6ccccc65)cc43)[C@H]2C)cc1`, the composite z-score was -0.169 in [1]; 0.217 in assay [2]; -0.0973 in assay [3]; 0.2 in assay [4]; 0.128 in assay [5]; 0.666 in assay [6]. Besides, the composite z-score was 1.05 in assay [7]; 0.17 in assay [9]; -0.0994 in assay [10]; 1.39 in [11]; 1.74 in assay [15]; -0.0511 in assay [17]. The composite z-score in assay [18] is 1.09; in [19] it was 0.624; in assay [20], -0.187. Besides, the z-score in [8] was -0.409 (inactive); in [12] it was 1.56 (inactive); in assay [13], 0.504 (inactive); in [14], 9.67 (active); in [16] it was 2.61 (inactive).

Regarding `CCCCC(O)C1C=CC2C(=O)N(Cc3ccccc3)C(=O)C2N1n1cnnc1` (stereo not given), the composite z-score in assay [1] is -0.246; in [2], 0.095; in assay [3] it was 0.0311; in assay [4], 0.22; in assay [5] it was 0.225; in [6], 1.1. Moreover, the composite z-score in [7] is 1.08; in assay [9], 0.437; in assay [10] it was 0.312; in [11], 0.623; in [15], 2.57; in assay [17] it was -0.103. The composite z-score in [18] was determined as 0.159; in assay [19], 0.62; in [20], 0.035. Moreover, the z-score in [8] was 0.2 (inactive); in assay [12] it was -0.28 (inactive); in assay [13], 0.653 (inactive); in assay [14], -0.335 (inactive); in [16], -0.981 (inactive).

With `CCCNC(=O)[C@@]1(Sc2ccc(C)cc2)CC(=O)N(Cc2ccccc2)[C@@H]1c1ccc(CO)cc1I`, the composite z-score was 1.33 in assay [1]; -0.0477 in assay [2]; -0.0917 in [3]; -0.008 in assay [4]; 0.367 in assay [5]; 0.848 in assay [6]. For the same compound, the composite z-score was 1.23 in assay [7]; 0.692 in assay [9]; -0.0346 in [10]; 0.933 in [11]; 0.869 in assay [15]; -0.0866 in [17]. Besides, the values for the composite z-score in assay [18], in assay [19] and in assay [20] were 0.54, 0.282 and -0.11, respectively. The z-score in [8] is -1.9 (inactive); in assay [12], -1.09 (inactive); in assay [13], -1.46 (inactive); in assay [14] it was 0.605 (inactive); in [16], 0.605 (inactive).

The values above are taken from PubChem BioAssay.
